This passage reports binding signal results from publication doi:10.1101/2024.03.05.583629.

The target in this assay is pT7_6His-AlfaTag-HOXD13 (human, UniProt P35453 263-343). In words: PADIT-seq. The note with it: dsDNA, one strand shown.
Sequence of pT7_6His-AlfaTag-HOXD13 (P35453 263-343): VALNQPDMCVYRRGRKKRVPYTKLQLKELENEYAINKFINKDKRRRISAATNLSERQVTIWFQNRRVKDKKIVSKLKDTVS
“CTCGAGGATATCAAGATCTGGCCTCGGCTCGCTAAAAGGAACCTCTAGCTAGCCGACTCACTATAGGGATAATCGCCCTGAGCAAAGACC” yielded a binding signal of 0.138 ± 0.111 log2FC. The figure for “CTCGAGGATATCAAGATCTGGCCTCGGCTACGTAAAAGGAACCTCTAGCTAGCCGACTCACTATAGGGATAATCGCCCTGAGCAAAGACC” is 0.743 ± 0.0961 log2FC; for “CTCGAGGATATCAAGATCTGGCCTCGGCCGTTTAAAAGGAACCTCTAGCTAGCCGACTCACTATAGGGATAATCGCCCTGAGCAAAGACC” it is 1.9 ± 0.069 log2FC. “CTCGAGGATATCAAGATCTGGCCTCGGCTTACCACGCGGAACCTCTAGCTAGCCGACTCACTATAGGGATAATCGCCCTGAGCAAAGACC” returned a binding signal of -1.03 ± 0.114 log2FC.

In turn, “CTCGAGGATATCAAGATCTGGCCTCGGCGCGTAAGCGGGAACCTCTAGCTAGCCGACTCACTATAGGGATAATCGCCCTGAGCAAAGACC” returned a binding signal of -0.575 ± 0.113 log2FC. In the case of “CTCGAGGATATCAAGATCTGGCCTCGGCGTTTTAAGGGGAACCTCTAGCTAGCCGACTCACTATAGGGATAATCGCCCTGAGCAAAGACC” it was 1.67 ± 0.0925 log2FC. The figure for “CTCGAGGATATCAAGATCTGGCCTCGGCTTTTTACGGGGAACCTCTAGCTAGCCGACTCACTATAGGGATAATCGCCCTGAGCAAAGACC” is 3.16 ± 0.0883 log2FC. In the case of “CTCGAGGATATCAAGATCTGGCCTCGGCGGATTAAAAGGAACCTCTAGCTAGCCGACTCACTATAGGGATAATCGCCCTGAGCAAAGACC” it was 1.17 ± 0.076 log2FC.

“CTCGAGGATATCAAGATCTGGCCTCGGCATTTTAAGTGGAACCTCTAGCTAGCCGACTCACTATAGGGATAATCGCCCTGAGCAAAGACC” had a binding signal of 1.18 ± 0.0951 log2FC. The figure for “CTCGAGGATATCAAGATCTGGCCTCGGCGCGCCGGCGGGAACCTCTAGCTAGCCGACTCACTATAGGGATAATCGCCCTGAGCAAAGACC” is -1.04 ± 0.18 log2FC. In the case of “CTCGAGGATATCAAGATCTGGCCTCGGCGTTTTAATGGGAACCTCTAGCTAGCCGACTCACTATAGGGATAATCGCCCTGAGCAAAGACC” it was 2.46 ± 0.0744 log2FC; in that of “CTCGAGGATATCAAGATCTGGCCTCGGCGAGGTAAAAGGAACCTCTAGCTAGCCGACTCACTATAGGGATAATCGCCCTGAGCAAAGACC”, -0.51 ± 0.0909 log2FC; in that of “CTCGAGGATATCAAGATCTGGCCTCGGCCTTTTAGTTGGAACCTCTAGCTAGCCGACTCACTATAGGGATAATCGCCCTGAGCAAAGACC”, 0.113 ± 0.0927 log2FC. In the case of “CTCGAGGATATCAAGATCTGGCCTCGGCGCGCGAGCGGGAACCTCTAGCTAGCCGACTCACTATAGGGATAATCGCCCTGAGCAAAGACC” it was -0.654 ± 0.136 log2FC. “CTCGAGGATATCAAGATCTGGCCTCGGCTGACCACGCGGAACCTCTAGCTAGCCGACTCACTATAGGGATAATCGCCCTGAGCAAAGACC” gave a binding signal of -1.02 ± 0.112 log2FC. The figure for “CTCGAGGATATCAAGATCTGGCCTCGGCATGATAAAAGGAACCTCTAGCTAGCCGACTCACTATAGGGATAATCGCCCTGAGCAAAGACC” is 1.61 ± 0.0749 log2FC. In the case of “CTCGAGGATATCAAGATCTGGCCTCGGCCGCTATCGCGGAACCTCTAGCTAGCCGACTCACTATAGGGATAATCGCCCTGAGCAAAGACC” it was -0.806 ± 0.119 log2FC. As for “CTCGAGGATATCAAGATCTGGCCTCGGCCTCGTAAAAGGAACCTCTAGCTAGCCGACTCACTATAGGGATAATCGCCCTGAGCAAAGACC”, the binding signal was determined as 3.09 ± 0.0876 log2FC.

As to “CTCGAGGATATCAAGATCTGGCCTCGGCAAGTTAAAAGGAACCTCTAGCTAGCCGACTCACTATAGGGATAATCGCCCTGAGCAAAGACC”, the binding signal was 1.07 ± 0.0825 log2FC. Regarding “CTCGAGGATATCAAGATCTGGCCTCGGCATTTTATCCGGAACCTCTAGCTAGCCGACTCACTATAGGGATAATCGCCCTGAGCAAAGACC”, the binding signal turned out to be 1.17 ± 0.0736 log2FC. The sequence “CTCGAGGATATCAAGATCTGGCCTCGGCATAGTAAAAGGAACCTCTAGCTAGCCGACTCACTATAGGGATAATCGCCCTGAGCAAAGACC” registered a binding signal of 1.98 ± 0.0822 log2FC. “CTCGAGGATATCAAGATCTGGCCTCGGCACACTAAAAGGAACCTCTAGCTAGCCGACTCACTATAGGGATAATCGCCCTGAGCAAAGACC” came in with a binding signal of 0.427 ± 0.0841 log2FC. As for “CTCGAGGATATCAAGATCTGGCCTCGGCGCCATAAAAGGAACCTCTAGCTAGCCGACTCACTATAGGGATAATCGCCCTGAGCAAAGACC”, the binding signal stood at 2.57 ± 0.0659 log2FC. The figure for “CTCGAGGATATCAAGATCTGGCCTCGGCTTTTTAATCGGAACCTCTAGCTAGCCGACTCACTATAGGGATAATCGCCCTGAGCAAAGACC” is 1.1 ± 0.0911 log2FC; for “CTCGAGGATATCAAGATCTGGCCTCGGCTTTTTAGATGGAACCTCTAGCTAGCCGACTCACTATAGGGATAATCGCCCTGAGCAAAGACC” it is 0.28 ± 0.11 log2FC. The figure for “CTCGAGGATATCAAGATCTGGCCTCGGCATTTTAGTCGGAACCTCTAGCTAGCCGACTCACTATAGGGATAATCGCCCTGAGCAAAGACC” is -0.427 ± 0.127 log2FC.
